Measurements from the supplement of paper PMC12067926.

The compounds below were run on Bacillus 1 (Bacillus foraminis) (assay: relative growth (AUC of 72 h growth curve relative to DMSO control, dAUC) (ratio); higher = more growth (less inhibition), active = hit call of the paper). Details: 20 µM;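 active = growth AUC significantly below the DMSO wells by Dunnett test; inactive = the rest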.
Method: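 Environmental bacterial isolates (Iceland stream sediment and Silwood Park soil) and whole stream-sediment communities were grown in LB from a 1:100 dilution with each pesticide at 20 µM (1% DMSO). A600 was read hourly for 72 h and the area under a spline-fitted growth curve (AUC) was computed. dAUC is the mean AUC of 3 biological replicates divided by the mean AUC of the DMSO controls. Significance was tested by Dunnett's test against the DMSO control.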

Question: For `CC1(C)[C@H](C(=O)O[C@H](C#N)c2cccc(Oc3ccccc3)c2)[C@@H]1C=C(Br)Br`, which relative growth is on record?
Answer: 1.1 (inactive)

Question: With `O=C(NC(=O)c1c(F)cccc1F)Nc1ccc(OC(F)(F)C(F)OC(F)(F)F)c(Cl)c1` (configuration not stated) as the compound, how does the relative growth read?
Answer: 0.942 (inactive)

Question: Which relative growth does the source give for `CC(Oc1ccc(Oc2nc3ccc(Cl)cc3o2)cc1)C(=O)O` (configuration not stated) here?
Answer: 1.02 (inactive)

Question: With `N#Cc1c[nH]cc1-c1cccc2c1OC(F)(F)O2` as the compound, how does the relative growth read?
Answer: 0.935 (inactive)

Question: Which relative growth does the source give for `COc1ccc(-c2ccccc2)cc1NNC(=O)OC(C)C` here?
Answer: 1.03 (inactive)

Question: `CC(C)(C)C(O)(CCc1ccc(Cl)cc1)Cn1cncn1` (configuration not stated) was tested. Which relative growth did it give?
Answer: 0.924 (inactive)

Question: `CS(=O)(=O)c1cc(C(F)(F)F)ccc1C(=O)c1cnoc1C1CC1` was tested. Which relative growth did it give?
Answer: 1.02 (inactive)

Question: With `CNC(=O)/C=C(\C)OP(=O)(OC)OC` as the compound, how does the relative growth read?
Answer: 0.96 (inactive)

Question: `CCOP(=S)(OCC)Oc1cc(C)nc(C(C)C)n1` was tested. Which relative growth did it give?
Answer: 0.963 (inactive)

Question: Which relative growth does the source give for `CON(C)C(=O)Nc1ccc(Cl)c(Cl)c1` here?
Answer: 1.04 (inactive)

Question: With `CO/C=C(/C(=O)OC)c1ccccc1COc1cccc(C(F)(F)F)n1` as the compound, how does the relative growth read?
Answer: 1.05 (inactive)

Question: How did the relative growth turn out when `O=C1C2CC=CCC2C(=O)N1SC(Cl)(Cl)Cl` (configuration not stated) was run?
Answer: 0.939 (inactive)

Question: For `CO/C=C(/C(=O)OC)c1ccccc1Oc1cc(Oc2ccccc2C#N)ncn1`, which relative growth is on record?
Answer: 1.03 (inactive)

Question: `CC(C)NC(=O)N1CC(=O)N(c2cc(Cl)cc(Cl)c2)C1=O` was tested. Which relative growth did it give?
Answer: 0.928 (inactive)

Question: `CCOC(=O)CC(SP(=S)(OC)OC)C(=O)OCC` (configuration not stated) was tested. Which relative growth did it give?
Answer: 1.05 (inactive)

Question: How did the relative growth turn out when `ClC1C(Cl)C(Cl)C(Cl)C(Cl)C1Cl` (configuration not stated) was run?
Answer: 1.11 (inactive)

Question: With `CCOc1ccc(C(C)(C)COCc2cccc(Oc3ccccc3)c2)cc1` as the compound, how does the relative growth read?
Answer: 0.954 (inactive)

Question: For `OC(Cn1cncn1)(c1ccc(F)cc1)c1ccccc1F` (configuration not stated), which relative growth is on record?
Answer: 1.07 (inactive)

Question: `COP(=S)(OC)Oc1nc(Cl)c(Cl)cc1Cl` was tested. Which relative growth did it give?
Answer: 1.08 (inactive)

Question: `CC(C)N(C)S(=O)(=O)NC(=O)c1cc(-n2c(=O)cc(C(F)(F)F)n(C)c2=O)c(F)cc1Cl` was tested. Which relative growth did it give?
Answer: 0.998 (inactive)

Question: Which relative growth does the source give for `Cc1ccc(/N=C/N(C)/C=N/c2ccc(C)cc2C)c(C)c1` here?
Answer: 1.01 (inactive)

Question: Which relative growth does the source give for `O=C1C2(Cl)C3(Cl)C4(Cl)C(Cl)(Cl)C5(Cl)C3(Cl)C1(Cl)C5(Cl)C24Cl` (configuration not stated) here?
Answer: 0.959 (inactive)

Question: With `N#Cc1nn(-c2c(Cl)cc(C(F)(F)F)cc2Cl)c(N)c1[S+]([O-])C(F)(F)F` (configuration not stated) as the compound, how does the relative growth read?
Answer: 1.01 (inactive)

Question: How did the relative growth turn out when `Cc1cc(C)c(C2=C(OC(=O)CC(C)(C)C)C3(CCCC3)OC2=O)c(C)c1` was run?
Answer: 0.993 (inactive)

Question: Which relative growth does the source give for `CCc1nn(C)c(C(=O)NCc2ccc(Oc3ccc(C)cc3)cc2)c1Cl` here?
Answer: 1.05 (inactive)

Question: Which relative growth does the source give for `CCOP(=S)(OCC)Oc1nc(Cl)c(Cl)cc1Cl` here?
Answer: 1.07 (inactive)

Question: How did the relative growth turn out when `O=C(NC(=O)c1c(F)cccc1F)Nc1ccc(Cl)cc1` was run?
Answer: 1.05 (inactive)
